Data: PubChem BioAssay AID1159580 (chemical genetic matrix, 2015)
Where “and” joins values, the source holds several entries; their conditions need not be identical. Identical values can stand only once. The campaign covered roughly 5,500 compounds. About 2,000 (36%) were called active. Not shown: some 18% with an inconclusive outcome. Rule as the data show it: active = normalized growth mostly below about 0.91 (no sharp cut-off); inconclusive = no clear call, values can overlap the other calls; inactive = mostly above about 0.92. The list shows a part of the results.

Test: chemical genetic growth profiling, strain panel (AID 1159580);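 also: tested at 20 µM; growth read once vehicle control cultures reached saturation at 30 °C; 1 = growth at the plate median or of vehicle wells; lower values mean less growth of the strain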
Conditions: S. cerevisiae deletion strains, growth OD

Measured: normalized growth

CC(C)(C)NCC(O)c1ccccc1Cl (stereo unspecified)
inactive: locus YAL013W, strain DEP1, stronger effect = lower value 0.993 | locus YAL021C, strain ccr4, stronger effect = lower value 1.01 | locus YAL026C, strain drs2, stronger effect = lower value 1.01 | locus YAL030W, strain snc1, stronger effect = lower value 0.979 | locus YAL040C, strain CLN3, stronger effect = lower value 0.966 | locus YBL061C, strain skt5, stronger effect = lower value 0.991 | locus YBR009C, strain hhf1, stronger effect = lower value 0.972 | locus YBR021W, strain FUR4, stronger effect = lower value 0.98 | locus YBR023C, strain chs3, stronger effect = lower value 0.993 | locus YBR171W, strain sec66, stronger effect = lower value 0.989 | locus YBR229C, strain ROT2, stronger effect = lower value 0.95 | locus YBR231C, strain swc5, stronger effect = lower value 0.989 | locus YBR279W, strain paf1, stronger effect = lower value 1 | locus YCL011C, strain gbp2, stronger effect = lower value 0.995 | locus YCL016C, strain dcc1, stronger effect = lower value 0.988 | locus YCL029C, strain bik1, stronger effect = lower value 0.978 | locus YCL061C, strain MRC1 (second series), stronger effect = lower value 1.01 | locus YCL061C, strain MRC1, stronger effect = lower value 0.992 | locus YCL069W, strain vba3, stronger effect = lower value 0.991 | locus YCR088W, strain abp1, stronger effect = lower value 0.99 | locus YDL005C, strain med2, stronger effect = lower value 1.01 | locus YDL035C, strain GPR1, stronger effect = lower value 0.947 | locus YDL040C, strain nat1, stronger effect = lower value 0.979 | locus YDL074C, strain BRE1, stronger effect = lower value 1.01 | locus YDL101C, strain DUN1, stronger effect = lower value 0.987 | locus YDL134C, strain PPH21, stronger effect = lower value 0.98 | locus YDL185W, strain tfp1, stronger effect = lower value 0.991 | locus YDL192W, strain arf1, stronger effect = lower value 0.973 | locus YDR001C, strain nth1, stronger effect = lower value 0.978 | locus YDR069C, strain doa4, stronger effect = lower value 0.988 | locus YDR101C, strain arx1, stronger effect = lower value 0.992 | locus YDR137W, strain rgp1, stronger effect = lower value 1.01 | locus YDR150W, strain NUM1, stronger effect = lower value 0.976 and 1.01 | locus YDR159W, strain sac3, stronger effect = lower value 0.939 | locus YDR162C, strain NBP2, stronger effect = lower value 0.979 | locus YDR195W, strain ref2 0.959 | locus YDR297W, strain sur2, stronger effect = lower value 1.01 | locus YDR318W, strain mcm21, stronger effect = lower value 1 | locus YDR334W, strain swr1, stronger effect = lower value 0.996 | locus YDR335W, strain msn5, stronger effect = lower value 0.991 | locus YDR363W, strain ESC2, stronger effect = lower value 0.999 | locus YDR388W, stronger effect = lower value 0.991 | locus YDR392W, strain spt3, stronger effect = lower value 0.831 | locus YDR502C, strain sam2, stronger effect = lower value 0.965 | locus YEL003W, strain gim4, stronger effect = lower value 0.996 | locus YEL037C, strain rad23, stronger effect = lower value 0.994 | locus YEL061C, strain CIN8 (second series), stronger effect = lower value 0.987 | locus YEL061C, strain CIN8, stronger effect = lower value 0.985 | locus YER002W, strain NOP16, stronger effect = lower value 0.988 | locus YER015W, strain faa2, stronger effect = lower value 0.995 | locus YER016W, strain bim1, stronger effect = lower value 0.989 | locus YER110C, stronger effect = lower value 0.966 | locus YER111C, strain swi4, stronger effect = lower value 0.992 | locus YER155C, strain BEM2 (second series), stronger effect = lower value 0.958 | locus YER155C, strain BEM2, stronger effect = lower value 1 | locus YER167W, strain BCK2, stronger effect = lower value 0.957 | locus YFR010W, strain ubp6, stronger effect = lower value 1 | locus YGL078C, strain dbp3, stronger effect = lower value 0.982 | locus YGL086W, strain mad1, stronger effect = lower value 0.978 | locus YGL167C, strain pmr1, stronger effect = lower value 0.989 | locus YGL173C, strain kem1, stronger effect = lower value 1.01 | locus YGL227W, strain vid30, stronger effect = lower value 0.988 | locus YGL240W, strain doc1, stronger effect = lower value 0.981 | locus YGL248W, strain PDE1, stronger effect = lower value 0.984 | locus YGL253W, strain hxk2, stronger effect = lower value 0.994 | locus YGR078C, strain PAC10, stronger effect = lower value 1.01 and 1.02 | locus YGR135W, strain pre9, stronger effect = lower value 0.979 | locus YGR229C, strain SMI1, stronger effect = lower value 1.01 and 1.03 | locus YGR252W, strain gcn5, stronger effect = lower value 0.898 | locus YHR013C, strain ard1, stronger effect = lower value 0.952 | locus YHR027C, strain rpn1, stronger effect = lower value 0.996 | locus YHR030C, strain SLT2, stronger effect = lower value 0.992 and 0.981 | locus YHR079C, strain IRE1 (second series), stronger effect = lower value 1 | locus YHR079C, strain IRE1, stronger effect = lower value 0.977 | locus YHR094C, strain hxt1, stronger effect = lower value 0.991 | locus YHR129C, strain ARP1, stronger effect = lower value 0.997 | locus YHR142W, strain chs7, stronger effect = lower value 1.02 | locus YHR200W, strain rpn10, stronger effect = lower value 1.01 | locus YIL066C, strain RNR3, stronger effect = lower value 0.978 | locus YIL073C, strain SPO22, stronger effect = lower value 0.972 | locus YIL125W, strain kgd1, stronger effect = lower value 0.989 | locus YIR030C, strain dcg1, stronger effect = lower value 0.983 | locus YJL092W, strain hpr5, stronger effect = lower value 0.997 | locus YJL095W, strain BCK1 (second series), stronger effect = lower value 0.996 | locus YJL095W, strain BCK1, stronger effect = lower value 1.02 and 0.99 | locus YJL115W, strain asf1, stronger effect = lower value 0.987 | locus YJL129C, strain trk1, stronger effect = lower value 1 | locus YJL134W, strain LCB3, stronger effect = lower value 0.981 | locus YJL154C, strain vps35, stronger effect = lower value 0.989 | locus YJL164C, strain tpk1, stronger effect = lower value 1.01 | locus YJL166W, strain qcr8, stronger effect = lower value 0.987 | locus YJL168C, strain set2, stronger effect = lower value 0.995 | locus YJL187C, strain SWE1 (second series), stronger effect = lower value 0.994 | locus YJL187C, strain SWE1, stronger effect = lower value 0.997 | locus YJR043C, strain POL32, stronger effect = lower value 1.03 | locus YJR066W, strain TOR1, stronger effect = lower value 0.921
